Values joined by “and” are separate entries in the source; they are usually repeats but may differ in a detail not shown here. Equal values may be shown once. Results filed as inconclusive are left out. Active and inactive are the calls of the source. Calls come from the whole dose curve; as a rule, active = well fitted activation curve with a large enough effect; inconclusive = small, poorly fitted or top-dose-only effect; inactive = flat fitted curve, though single readings scatter.
Experiment: qHTS Assay for Identifying a Potential Treatment of Ataxia-Telangiectasia: SAR for Probe
Details: F2112 A-T fibroblasts, NCS-induced pKAP1 AlphaLISA
Excerpt: NIH Chemical Genomics Center [NCGC] NIH Molecular Libraries Probe Centers Network [MLPCN] MLPCN Grant: MH089030-01 Assay Submitter (PI): Wei Zheng and Yosef Shiloh Ataxia-telangiectasia (A-T) is a devastating and progressive disease for which, there is no cure. Although A-T is a multisystem disease, it is stereotyped characterized by its neurological symptoms such as truncal ataxia, due to cerebellar cortical degeneration of the Purkinje and granule cells. Other symptoms of A-T are telangiectasias (dilated blood vessels), primary immunodeficiency, marked sensitivity to ionizing radiation (IR), chromosomal instability and predisposition to cancer. The underlying genetic cause of A-T is null mutations in the ATM (A-T mutated) gene. ATM is a nuclear serine/threonine kinase that functions as a master regulator of the cellular responses to double strand breaks (DSBs) in the DNA. Upon activation by DSBs, ATM phosphorylates a plethora of downstream targets, including KAP-1 on Ser82452. […] To screen for small molecules that will compensate for the loss of ATM in cells derived from A-T patients, we monitored KAP-1 phosphorylation as a readout for ATM-like activity using an AlphaLISA assay. […]
qHTS Assay Protocol: Step,Parameter,Value,Description 1. […] Readout, EnVision, EnVision plate reader. […] EnVision protocol for 1536-well AlphaScreen read (30ms excitation, 100ms read), about 10 min/plate.

**Q.** With `CC(=O)c1c(O)c(C)c(O)c(Cc2c(O)c3c(c(C(=O)/C=C/c4ccccc4)c2O)OC(C)(C)C=C3)c1O` as the molecule, how does the Potency read?
**A.** Its Potency is 29.2 µM (active) and 10 µM (active).

Source: PubChem BioAssay AID504362 (National Center for Advancing Translational Sciences (NCATS), 2011)
